From publication PMC7826789 (International Journal of Molecular Sciences, 2021)

Test system: TNK2
Conditions: Compound Concentration (nM):1000
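Also: KINOMEscan scanMAX binding as percent activity remaining versus control; lower means stronger binding.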

Compared with `CCS(=O)(=O)c1ccc(OC)c(Nc2ncc(-c3cccc(OC)c3)o2)c1` [GW580509X], `COc1cc2ncn(-c3cc(O[C@H](C)c4ccccc4Cl)c(C(N)=O)s3)c2cc1OC` [GSK237701A] is lower in “Percent Control” value: 100% for the first, 58% for the second.

First: C[C@@H](Oc1cc(-n2cnc3ccc(OC4CCN(C)CC4)cc32)sc1C(N)=O)c1ccccc1Cl [GSK579289A]
Second: Cl.O=C(O[C@H]1CN[C@H](C#Cc2cc3ncnc(Nc4ccc5c(cnn5Cc5ccccc5)c4)c3s2)C1)N1CCOCC1 [GSK200398A]
The “Percent Control” value of the first is lower: 86% for the first, 97% for the second.

`O=C1Nc2ccc(C(=O)c3ccco3)cc2C1=Cc1cc(Cl)c(O)c(Cl)c1` [GW406108X] and `NS(=O)(=O)c1ccc(N/N=C2\C(=O)Nc3ccc(C(=O)NCc4ccncc4)cc32)cc1` [GW300657X] are the same in “Percent Control” value: 100% for the first, 100% for the second.

`Cc1cc(O)cc(C)c1/C=C/c1cncc(C(N)=O)c1` [GW435821X] and `COc1cc(/C=N/Nc2ncnc3[nH]ncc23)ccc1O` [GW578748X] are the same in “Percent Control” value: 100% for the first, 100% for the second.

`COc1cc(C=NNc2ncnc3c2cnn3-c2ccccc2)ccc1O` [GW513184X] and `Cl.O=S1CCN(Cc2ccc(-c3ccc4ncnc(Nc5ccc(OCc6ccccc6)c(F)c5)c4c3)o2)CC1` [GW576924A] are the same in “Percent Control” value: 100% for the first, 100% for the second.

First: NS(=O)(=O)c1ccc(N/N=C2\C(=O)Nc3ccc(C(=O)NCCc4c[nH]cn4)cc32)cc1 [GW300660X]
Second: CN(C)CCNC(=O)Nc1ccc(N(C)c2ccnc(Nc3ccc(CS(C)(=O)=O)cc3)n2)cc1.Cl [GW830900A]
The “Percent Control” value of the first is higher: 100% for the first, 75% for the second.

`Cl.O=C(Nc1ccc(Oc2ccc3[nH]c(NC(=O)c4ccco4)nc3c2)cc1)Nc1cc(C(F)(F)F)ccc1F` [GW683134A] and `CCn1c(-c2nonc2N)nc2c(C#CC(C)(C)O)nc(OCCNC)cc21.Cl` [GSK949675] are the same in “Percent Control” value: 100% for the first, 100% for the second.

Test system: TNNI3K
Conditions: Compound Concentration (nM):1000

Going from `CN1CCN(C(=O)c2ccc(NC(=O)Nc3ccc(N(C)c4ccnc(Nc5ccc(CS(C)(=O)=O)cc5)n4)cc3)cc2)CC1.Cl` [GW830263A] to `CN(C)CCNC(=O)Nc1ccc(N(C)c2ccnc(Nc3ccc(CS(C)(=O)=O)cc3)n2)cc1.Cl` [GW830900A], the “Percent Control” value rises from 92% to 97%.

`COc1cc2ncnc(Nc3ccc4c(cnn4Cc4ccccc4)c3)c2cc1OC.Cl` [GW282449A] and `CN(C)c1cc2c(Nc3ccc4c(cnn4Cc4ccccc4)c3)ncnc2cn1` [GW282974X] are the same in “Percent Control” value: 100% for the first, 100% for the second.

`CC1=C(C(=O)Nc2ccc3[nH]ncc3c2)C(c2ccc3ccccc3c2)CC(=O)N1` (stereo not drawn) [GSK270822A] and `CC1=C(C(=O)Nc2ccc3[nH]ncc3c2)C(c2ccc(Cl)c(Cl)c2)CC(=O)N1` (stereo not drawn) [GSK299115A] are the same in “Percent Control” value: 100% for the first, 100% for the second.

`O=C(Nc1n[nH]c2nc(-c3ccc(O)cc3)c(Br)cc12)C1CC1` [SB-725317] and `CCc1ccc(Oc2nccc(-c3c(-c4ccc(F)cc4)ncn3C3CCNCC3)n2)cc1` [SB-242719] are the same in “Percent Control” value: 100% for the first, 100% for the second.

Compared with `CCS(=O)(=O)c1ccc(OC)c(Nc2ncc(-c3cccc(F)c3)o2)c1` [GW621970X], `CCS(=O)(=O)c1ccc(OC)c(Nc2ncc(-c3cccc(OC)c3)o2)c1` [GW580509X] is higher in “Percent Control” value: 66% for the first, 100% for the second.

Going from `COc1ccc2cc(-c3c(-c4ccncc4)nc(-c4ccc(S(C)(=O)=O)cc4C)n3C)ccc2c1` [SB-633825] to `COc1cccc(-c2c[nH]c3c(N/N=C/c4ccncc4)ncnc23)c1` [GW814408X], the “Percent Control” value falls from 100% to 31%.

`COc1ccccc1-c1cc(/C=C2\C(=O)Nc3ncc(Br)cc32)cc(Br)c1O` [GW442130X] and `O=C1Nc2ccc(C(=O)c3ccco3)cc2C1=Cc1cc(Cl)c(O)c(Cl)c1` [GW406108X] are the same in “Percent Control” value: 100% for the first, 100% for the second.

`COc1ccc2[nH]c3c4[nH]c5ccc(OC)cc5c4c4c(c3c2c1)C(=O)NC4=O` [GW296115X] and `COc1ccc(COc2ccc(Cc3cnc(N)nc3N)cc2OC)cc1` [GW632580X] are the same in “Percent Control” value: 90% for the first, 90% for the second.

Going from `COc1cccc(-n2ncc3c(N/N=C/c4ccncc4)ncnc32)c1` [GW784752X] to `COc1cc(C=NNc2ncnc3c2cnn3-c2ccccc2)ccc1O` [GW513184X], the “Percent Control” value rises from 51% to 84%.

`NS(=O)(=O)c1ccc(N/N=C2\C(=O)Nc3ccc(Cl)cc32)cc1` [GW280670X] and `NS(=O)(=O)c1ccc(N/N=C2\C(=O)Nc3ccc(-c4cnco4)cc32)cc1` [GW276655] are the same in “Percent Control” value: 100% for the first, 100% for the second.

First: COC(=O)Nc1nc2ccc(Oc3ccc(NC(=O)Nc4cc(C(F)(F)F)ccc4F)cc3)cc2s1.Cl [GW693917A]
Second: Cl.O=C(Nc1ccc(Oc2ccc3[nH]c(NC(=O)c4ccco4)nc3c2)cc1)Nc1cc(C(F)(F)F)ccc1F [GW683134A]
The “Percent Control” value of the first is higher: 61% for the first, 53% for the second.

Going from `COc1ccc2c(-c3ccnc(Nc4cccc(OC(F)(F)F)c4)n3)cnn2n1` [GW810372X] to `Nc1ncnc2occ(-c3ccc(NC(=O)Nc4cc(C(F)(F)F)ccc4F)cc3)c12` [GW770249X], the “Percent Control” value falls from 100% to 40%.

Going from `Cl.c1ccc(Cc2nc3ccc(Nc4ncnc5ccccc45)cc3[nH]2)cc1` [GR269666A] to `Cl.O=S1CCN(Cc2ccc(-c3ccc4ncnc(Nc5ccc(OCc6ccccc6)c(F)c5)c4c3)o2)CC1` [GW576924A], the “Percent Control” value rises from 84% to 100%.

Going from `C/C(Nc1ccc(S(N)(=O)=O)cc1)=C1/C(=O)Nc2ccccc21` [GW335962X] to `CC(C)COC(=O)c1ccc2c(c1)/C(=C/Nc1ccc(S(N)(=O)=O)cc1)C(=O)N2` [GW416981X], the “Percent Control” value rises from 69% to 100%.

`COc1cc(N2CCN(C(C)C)CC2)ccc1Nc1nc(Nc2ccc(F)cc2C(=O)NC[C@@H](O)CO)c2cc[nH]c2n1` [GSK1392956A] and `COc1cc(C)c(N(C)C(=O)CN(C)C)cc1Nc1nc(Nc2cccc(F)c2C(N)=O)c2cc[nH]c2n1` [GSK2219385] are the same in “Percent Control” value: 100% for the first, 100% for the second.

Compared with `Cl.O=C(Nc1ccc(Oc2ccc3[nH]c(NC(=O)c4ccccc4)nc3c2)cc1)Nc1cc(C(F)(F)F)ccc1F` [GW709042A], `NS(=O)(=O)c1ccc(N/N=C2\C(=O)Nc3ccc(C(=O)NCc4ccncc4)cc32)cc1` [GW300657X] is higher in “Percent Control” value: 55% for the first, 96% for the second.

First: NS(=O)(=O)c1ccc(Nc2ncc(-c3ccccc3)o2)cc1 [GW572399X]
Second: NS(=O)(=O)c1ccc(N/N=C2\C(=O)Nc3ccc(C(=O)NCCc4c[nH]cn4)cc32)cc1 [GW300660X]
The “Percent Control” value of the first is higher: 100% for the first, 92% for the second.

`C[C@@H](Oc1cc(-n2cnc3ccc(OC4CCN(C)CC4)cc32)sc1C(N)=O)c1ccccc1Cl` [GSK579289A] and `COc1cc2ncn(-c3cc(O[C@H](C)c4ccccc4Cl)c(C(N)=O)s3)c2cc1OC` [GSK237701A] are the same in “Percent Control” value: 100% for the first, 100% for the second.

Going from `Cc1cc(O)cc(C)c1/C=C/c1cncc(C(N)=O)c1` [GW435821X] to `COc1cc(/C=N/Nc2ncnc3[nH]ncc23)ccc1O` [GW578748X], the “Percent Control” value rises from 67% to 100%.

First: CCn1c(-c2nonc2N)nc2c(C#CC(C)(C)O)nc(OCCNC)cc21.Cl [GSK949675]
Second: Cl.O=C(O[C@H]1CN[C@H](C#Cc2cc3ncnc(Nc4ccc5c(cnn5Cc5ccccc5)c4)c3s2)C1)N1CCOCC1 [GSK200398A]
The “Percent Control” value of the first is higher: 100% for the first, 55% for the second.
